Results reported in the supplement of paper PMC11732987, “Enantioselective OTUD7B fragment discovery through chemoproteomics screening and high-throughput optimisation” (Communications Chemistry, 2025).

Tests used:
Test in all cases: log2 ratio of Biotin-Ahx-Ub-VS probe labelling (fragment/DMSO); higher = less target engagement (more negative = stronger competition), active = hit call of the paper (q ≤ 0.05, log2 ratio ≤ -1)
Settings in all cases: compound concentration: 200 uM; treatment time: 3 h
USP34 = USP34 (UniProt Q70CQ2)
USP34, sequence (Q70CQ2 whole entry, the tested form may be a part): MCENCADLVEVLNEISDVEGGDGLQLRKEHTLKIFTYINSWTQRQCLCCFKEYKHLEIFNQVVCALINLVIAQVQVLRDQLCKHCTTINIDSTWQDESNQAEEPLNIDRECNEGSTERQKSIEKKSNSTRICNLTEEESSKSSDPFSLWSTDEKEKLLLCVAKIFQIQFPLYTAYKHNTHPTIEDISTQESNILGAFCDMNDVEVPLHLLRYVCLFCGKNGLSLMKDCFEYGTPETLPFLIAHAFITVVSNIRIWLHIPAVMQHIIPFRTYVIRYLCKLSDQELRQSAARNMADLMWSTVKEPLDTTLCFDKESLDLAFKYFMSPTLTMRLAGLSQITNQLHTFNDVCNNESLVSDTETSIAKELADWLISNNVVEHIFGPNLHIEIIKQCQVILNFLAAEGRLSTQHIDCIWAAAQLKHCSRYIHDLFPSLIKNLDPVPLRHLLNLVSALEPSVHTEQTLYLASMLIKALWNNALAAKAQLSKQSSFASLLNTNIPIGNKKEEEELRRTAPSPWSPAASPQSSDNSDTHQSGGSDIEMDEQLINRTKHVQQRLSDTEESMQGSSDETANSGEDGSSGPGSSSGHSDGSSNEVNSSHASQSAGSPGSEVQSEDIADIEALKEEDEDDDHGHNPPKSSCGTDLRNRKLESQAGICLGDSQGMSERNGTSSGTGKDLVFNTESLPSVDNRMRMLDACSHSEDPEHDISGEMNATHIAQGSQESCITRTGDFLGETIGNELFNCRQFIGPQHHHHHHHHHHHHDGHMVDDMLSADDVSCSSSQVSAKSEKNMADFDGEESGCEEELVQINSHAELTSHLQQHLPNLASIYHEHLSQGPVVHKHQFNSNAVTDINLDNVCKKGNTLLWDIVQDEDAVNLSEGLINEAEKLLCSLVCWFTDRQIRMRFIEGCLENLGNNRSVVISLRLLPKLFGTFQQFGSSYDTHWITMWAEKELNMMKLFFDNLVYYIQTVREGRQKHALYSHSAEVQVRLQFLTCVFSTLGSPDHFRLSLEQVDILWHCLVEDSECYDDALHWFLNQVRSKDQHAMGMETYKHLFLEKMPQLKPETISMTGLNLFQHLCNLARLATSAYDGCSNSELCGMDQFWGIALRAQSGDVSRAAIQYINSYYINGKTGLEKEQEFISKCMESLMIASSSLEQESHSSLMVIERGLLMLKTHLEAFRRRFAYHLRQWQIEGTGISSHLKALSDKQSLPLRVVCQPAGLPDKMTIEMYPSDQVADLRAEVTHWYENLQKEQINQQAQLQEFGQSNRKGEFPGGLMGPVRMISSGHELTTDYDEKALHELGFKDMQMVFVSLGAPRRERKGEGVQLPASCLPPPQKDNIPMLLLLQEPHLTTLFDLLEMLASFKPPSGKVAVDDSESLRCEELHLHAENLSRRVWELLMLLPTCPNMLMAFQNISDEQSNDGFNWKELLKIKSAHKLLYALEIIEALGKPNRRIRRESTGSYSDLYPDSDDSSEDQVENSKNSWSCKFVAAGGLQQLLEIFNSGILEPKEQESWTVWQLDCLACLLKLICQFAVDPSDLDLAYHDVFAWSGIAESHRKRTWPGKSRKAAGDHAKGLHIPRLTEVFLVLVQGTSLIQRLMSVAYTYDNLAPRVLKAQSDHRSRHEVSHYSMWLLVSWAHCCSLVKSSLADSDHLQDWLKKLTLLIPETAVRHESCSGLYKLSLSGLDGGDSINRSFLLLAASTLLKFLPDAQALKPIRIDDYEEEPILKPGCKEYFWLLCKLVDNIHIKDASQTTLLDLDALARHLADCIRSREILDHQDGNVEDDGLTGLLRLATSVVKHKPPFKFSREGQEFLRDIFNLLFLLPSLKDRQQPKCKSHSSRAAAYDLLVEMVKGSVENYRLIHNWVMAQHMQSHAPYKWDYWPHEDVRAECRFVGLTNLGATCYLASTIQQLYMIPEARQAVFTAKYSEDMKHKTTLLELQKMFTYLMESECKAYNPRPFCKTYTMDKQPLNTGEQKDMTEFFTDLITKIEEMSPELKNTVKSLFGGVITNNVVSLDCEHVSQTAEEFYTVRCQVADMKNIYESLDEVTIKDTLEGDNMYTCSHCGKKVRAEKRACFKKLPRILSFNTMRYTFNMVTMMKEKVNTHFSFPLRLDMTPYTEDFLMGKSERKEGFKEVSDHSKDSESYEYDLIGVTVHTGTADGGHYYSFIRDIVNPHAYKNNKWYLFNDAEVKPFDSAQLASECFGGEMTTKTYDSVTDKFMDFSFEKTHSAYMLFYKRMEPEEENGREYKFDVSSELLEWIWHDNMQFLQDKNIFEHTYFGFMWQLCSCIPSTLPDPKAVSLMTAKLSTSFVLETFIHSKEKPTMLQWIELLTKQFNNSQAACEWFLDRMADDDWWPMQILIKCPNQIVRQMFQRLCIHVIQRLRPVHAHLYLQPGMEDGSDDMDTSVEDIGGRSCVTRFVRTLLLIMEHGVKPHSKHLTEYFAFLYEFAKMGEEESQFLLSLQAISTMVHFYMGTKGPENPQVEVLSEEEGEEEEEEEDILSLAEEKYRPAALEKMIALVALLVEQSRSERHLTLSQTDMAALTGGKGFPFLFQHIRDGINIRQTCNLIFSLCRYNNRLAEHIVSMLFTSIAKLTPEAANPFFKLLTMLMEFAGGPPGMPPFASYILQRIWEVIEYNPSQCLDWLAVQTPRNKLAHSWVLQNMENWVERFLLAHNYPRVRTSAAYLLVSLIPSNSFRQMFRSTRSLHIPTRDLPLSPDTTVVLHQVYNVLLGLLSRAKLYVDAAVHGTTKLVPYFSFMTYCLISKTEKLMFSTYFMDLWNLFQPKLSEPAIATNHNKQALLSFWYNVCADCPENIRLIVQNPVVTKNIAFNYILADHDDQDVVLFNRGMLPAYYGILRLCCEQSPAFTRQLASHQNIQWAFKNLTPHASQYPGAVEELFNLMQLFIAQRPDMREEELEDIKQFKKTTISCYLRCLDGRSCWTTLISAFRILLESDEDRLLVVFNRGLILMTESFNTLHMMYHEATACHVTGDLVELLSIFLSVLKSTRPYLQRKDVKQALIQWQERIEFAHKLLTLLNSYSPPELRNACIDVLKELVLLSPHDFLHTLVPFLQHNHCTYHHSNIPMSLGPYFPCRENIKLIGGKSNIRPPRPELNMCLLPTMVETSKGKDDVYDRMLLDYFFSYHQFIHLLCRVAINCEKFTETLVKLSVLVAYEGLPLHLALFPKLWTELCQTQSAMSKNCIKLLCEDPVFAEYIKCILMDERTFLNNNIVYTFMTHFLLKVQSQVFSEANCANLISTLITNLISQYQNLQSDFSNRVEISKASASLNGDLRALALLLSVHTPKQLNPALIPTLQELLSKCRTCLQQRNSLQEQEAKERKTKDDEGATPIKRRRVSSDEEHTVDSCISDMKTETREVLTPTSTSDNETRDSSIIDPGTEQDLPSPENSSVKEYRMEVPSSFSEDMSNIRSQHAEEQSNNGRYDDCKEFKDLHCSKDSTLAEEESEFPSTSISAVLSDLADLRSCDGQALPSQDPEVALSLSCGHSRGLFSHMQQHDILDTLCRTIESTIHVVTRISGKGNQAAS
Outline: (§1)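 Triplicate samples of HEK293T lysate, 495 µg each, received fragment at 200 µM or vehicle for 3 h, followed by Biotin-Ahx-Ub-VS (0.5 µM final) for 1 h. After NeutrAvidin enrichment of labelled DUBs and LysC/trypsin digestion, peptides were run by diaPASEF LC-MS/MS. The values are average log2 fragment/vehicle ratios from global-median-normalised Spectronaut label-free quantities, tested by unpaired t-test on proteins having ≥2 unique peptides.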

USP36 = target: T1, USP36 (UniProt Q9P275)
T1 sequence (whole entry): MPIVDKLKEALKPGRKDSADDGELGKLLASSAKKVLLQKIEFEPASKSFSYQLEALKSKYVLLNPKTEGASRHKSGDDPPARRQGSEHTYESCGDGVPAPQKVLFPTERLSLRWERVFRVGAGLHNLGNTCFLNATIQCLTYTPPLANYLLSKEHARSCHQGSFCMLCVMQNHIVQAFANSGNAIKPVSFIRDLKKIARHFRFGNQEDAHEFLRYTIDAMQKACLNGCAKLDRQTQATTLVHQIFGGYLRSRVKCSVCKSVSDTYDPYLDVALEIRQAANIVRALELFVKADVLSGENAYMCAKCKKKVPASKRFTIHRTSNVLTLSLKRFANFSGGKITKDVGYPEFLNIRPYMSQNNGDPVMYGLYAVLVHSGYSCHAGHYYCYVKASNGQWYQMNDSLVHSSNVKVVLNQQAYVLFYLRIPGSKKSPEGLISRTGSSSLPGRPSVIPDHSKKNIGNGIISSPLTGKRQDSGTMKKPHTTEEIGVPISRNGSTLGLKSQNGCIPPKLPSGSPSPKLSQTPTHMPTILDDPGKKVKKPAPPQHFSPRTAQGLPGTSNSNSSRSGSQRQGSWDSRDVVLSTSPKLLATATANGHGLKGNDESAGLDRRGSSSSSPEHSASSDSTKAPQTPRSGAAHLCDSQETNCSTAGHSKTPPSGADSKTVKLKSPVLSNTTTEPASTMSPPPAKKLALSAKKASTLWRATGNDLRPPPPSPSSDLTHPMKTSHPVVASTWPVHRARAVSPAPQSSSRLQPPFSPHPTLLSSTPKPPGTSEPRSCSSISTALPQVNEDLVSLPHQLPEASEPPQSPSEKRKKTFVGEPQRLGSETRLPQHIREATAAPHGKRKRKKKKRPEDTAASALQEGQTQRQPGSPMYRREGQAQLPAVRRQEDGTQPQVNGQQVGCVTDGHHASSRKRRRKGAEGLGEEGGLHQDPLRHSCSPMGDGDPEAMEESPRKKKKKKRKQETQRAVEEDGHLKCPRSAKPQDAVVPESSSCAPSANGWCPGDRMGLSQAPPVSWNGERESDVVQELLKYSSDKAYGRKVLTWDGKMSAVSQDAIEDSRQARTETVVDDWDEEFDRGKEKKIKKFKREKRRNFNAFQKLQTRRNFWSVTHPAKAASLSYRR
Outline: as §1

USP38 = target: T2, USP38 (UniProt Q8NB14)
T2 sequence (whole entry): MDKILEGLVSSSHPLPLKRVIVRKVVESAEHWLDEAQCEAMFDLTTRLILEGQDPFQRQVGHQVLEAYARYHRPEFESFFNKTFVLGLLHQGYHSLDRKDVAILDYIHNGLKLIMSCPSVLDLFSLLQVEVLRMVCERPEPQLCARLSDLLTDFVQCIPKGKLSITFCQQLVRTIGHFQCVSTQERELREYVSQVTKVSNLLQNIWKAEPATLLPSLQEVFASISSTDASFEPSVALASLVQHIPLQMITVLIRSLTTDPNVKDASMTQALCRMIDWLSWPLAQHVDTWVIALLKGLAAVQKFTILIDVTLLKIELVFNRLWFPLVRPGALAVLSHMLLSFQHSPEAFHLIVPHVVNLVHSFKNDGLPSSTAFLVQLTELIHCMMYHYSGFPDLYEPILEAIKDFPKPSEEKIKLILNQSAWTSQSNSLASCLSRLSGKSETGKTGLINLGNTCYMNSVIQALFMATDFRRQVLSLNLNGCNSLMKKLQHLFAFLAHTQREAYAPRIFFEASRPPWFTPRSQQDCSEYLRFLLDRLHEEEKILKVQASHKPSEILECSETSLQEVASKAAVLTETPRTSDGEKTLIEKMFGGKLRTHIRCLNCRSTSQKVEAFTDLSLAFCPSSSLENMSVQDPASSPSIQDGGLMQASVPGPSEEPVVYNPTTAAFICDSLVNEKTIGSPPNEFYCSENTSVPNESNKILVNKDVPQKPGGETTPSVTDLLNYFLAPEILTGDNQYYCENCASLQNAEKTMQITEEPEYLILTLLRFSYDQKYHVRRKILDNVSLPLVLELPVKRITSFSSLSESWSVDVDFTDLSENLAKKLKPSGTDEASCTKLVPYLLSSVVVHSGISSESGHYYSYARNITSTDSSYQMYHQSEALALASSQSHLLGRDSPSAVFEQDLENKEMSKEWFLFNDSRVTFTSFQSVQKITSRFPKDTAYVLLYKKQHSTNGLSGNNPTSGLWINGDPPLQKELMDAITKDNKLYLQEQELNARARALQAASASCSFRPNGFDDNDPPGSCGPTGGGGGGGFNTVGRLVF
Outline: as §1

USP39 = target: T3, USP39 (UniProt Q53GS9)
T3 sequence (whole entry): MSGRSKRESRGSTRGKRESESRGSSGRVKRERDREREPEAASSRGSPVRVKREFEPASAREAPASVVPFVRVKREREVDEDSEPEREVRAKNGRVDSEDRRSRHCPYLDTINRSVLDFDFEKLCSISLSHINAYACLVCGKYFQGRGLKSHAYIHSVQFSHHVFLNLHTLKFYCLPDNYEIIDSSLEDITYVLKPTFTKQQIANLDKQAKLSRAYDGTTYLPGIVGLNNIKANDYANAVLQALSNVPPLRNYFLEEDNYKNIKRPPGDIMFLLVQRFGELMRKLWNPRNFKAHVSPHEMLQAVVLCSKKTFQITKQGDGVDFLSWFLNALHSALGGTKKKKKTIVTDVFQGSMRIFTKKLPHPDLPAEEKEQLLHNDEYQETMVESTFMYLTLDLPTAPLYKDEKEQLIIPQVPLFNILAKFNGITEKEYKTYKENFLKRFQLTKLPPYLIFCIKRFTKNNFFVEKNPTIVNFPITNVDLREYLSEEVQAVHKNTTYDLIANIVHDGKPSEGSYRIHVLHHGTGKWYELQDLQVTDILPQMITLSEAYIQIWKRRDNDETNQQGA
Outline: as §1

USP4 = target: T4, USP4 (UniProt Q13107)
T4 sequence (whole entry): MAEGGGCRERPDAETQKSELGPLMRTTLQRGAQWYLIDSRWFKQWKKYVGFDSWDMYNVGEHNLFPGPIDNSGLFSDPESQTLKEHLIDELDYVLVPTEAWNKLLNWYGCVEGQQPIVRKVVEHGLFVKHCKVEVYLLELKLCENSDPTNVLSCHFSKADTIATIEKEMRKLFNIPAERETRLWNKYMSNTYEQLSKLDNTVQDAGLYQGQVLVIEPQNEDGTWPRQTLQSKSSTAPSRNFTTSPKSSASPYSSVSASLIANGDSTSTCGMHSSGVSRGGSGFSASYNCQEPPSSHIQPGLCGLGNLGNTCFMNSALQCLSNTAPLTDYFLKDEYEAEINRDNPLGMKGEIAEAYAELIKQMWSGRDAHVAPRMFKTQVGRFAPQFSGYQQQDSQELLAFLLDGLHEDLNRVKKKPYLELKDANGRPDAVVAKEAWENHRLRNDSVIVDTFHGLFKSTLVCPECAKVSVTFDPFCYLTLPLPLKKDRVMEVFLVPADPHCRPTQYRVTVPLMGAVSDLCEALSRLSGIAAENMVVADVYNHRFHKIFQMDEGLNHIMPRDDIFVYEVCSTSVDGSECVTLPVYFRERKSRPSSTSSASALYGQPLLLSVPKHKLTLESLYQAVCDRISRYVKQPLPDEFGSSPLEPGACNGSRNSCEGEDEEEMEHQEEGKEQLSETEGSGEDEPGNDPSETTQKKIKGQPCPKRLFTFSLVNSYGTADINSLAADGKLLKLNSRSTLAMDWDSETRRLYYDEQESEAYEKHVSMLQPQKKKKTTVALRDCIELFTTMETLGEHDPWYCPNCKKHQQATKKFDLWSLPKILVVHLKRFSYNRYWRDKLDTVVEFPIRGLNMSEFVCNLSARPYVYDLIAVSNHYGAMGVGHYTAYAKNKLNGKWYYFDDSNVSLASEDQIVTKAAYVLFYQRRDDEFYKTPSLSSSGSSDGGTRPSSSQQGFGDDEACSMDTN
Outline: as §1

Measured: log2 ratio of Biotin-Ahx-Ub-VS probe labelling

Cc1ccccc1CN(C)C(=O)CCl
inactive: USP34 -0.547 | USP36 -0.347 | USP38 -0.741 | USP39 -0.049 | USP4 -0.831
